Screening results: PubChem, National Center for Advancing Translational Sciences (NCATS)
Shown are actives, neighbours in structure and some others; about 3.7% of the full set was active somewhere.
HttQ103 aggreg – mutant huntingtin aggregation inhibition; actives 1.1% (n = 220,000); PC12 HttQ103-GFP aggregates, Acumen cytometry, 40 h; Potency, µM (top dose mostly 46.1 µM), for inactives: at the highest dose activity change, negative = inhibition, most hits filed as inhibitors; note: % is set by controls: 0 for no effect and ±100 for the full control effect; nearly all actives have a fitted effect of over 60% in size
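Using laser scanning cytometry, GFP-positive aggregates were counted after lysis of PC12 cells induced with 100 nM tebufenozide to express HTT exon 1 Q103–GFP. Compounds were tested in titration.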
HTT ATP protect – protects HTT-Q103 PC12 cells, measured by ATP; Potency, µM (top dose mostly 56.4 µM), without a hit: cytoprotection (ATP increase), hits mostly activators; PC12 HTT-Q103 induced, cytoprotection, ATP luminescence, 40 h; actives 0.14% (n = 230,000); note: % of control where 0% means no effect; nearly all actives have a fitted effect of over 45% in size
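PC12 cells with ecdysone-inducible HTT exon 1 Q103-GFP, induced with 100 nM tebufenozide and co-treated with library compounds in a dose series (1536-well, 1500 cells/well). Cytoprotection read as ATP content by ATPlite luminescence.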
Tau fluor cs – counter-screen for tau fibril formation inhibitors. tau K18 P301L Alexa594 fluorescence, heparin fibrillization. Potency, µM (titrated, usually from 57.7 µM), without a hit: top-dose activity change, negative = decrease. actives 0.93% (n = 280,000). AID 1463; note: % is set by controls: 0 for no effect and ±100 for the full control effect; nearly all actives have a fitted effect of over 55% in size
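Human tau K18 P301L (15 uM unlabeled, 0.24 uM Alexa 594-labeled) in 100 mM sodium acetate pH 7 with 20 uM heparin, 6 hr at 37 C. ThT 30 uM added, 1 hr ambient; Alexa 594 FP and total fluorescence read at 555/632 nm.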
Tau fibril ThT – tau fibrillization inhibition (ThT binding); recombinant tau K18 P301L, heparin-induced fibrillization, ThT fluorescence; Potency, µM (highest dose often 57.4 µM), for the others: top-dose activity, negative = inhibition, most hits filed as inhibitors; AID 1460; P10636; actives 2.1% (n = 270,000); note: % is set by controls: 0 for no effect and ±100 for the full control effect; nearly all actives have a fitted effect of over 55% in size
Target sequence (P10636 561-689 P618L limits assumed): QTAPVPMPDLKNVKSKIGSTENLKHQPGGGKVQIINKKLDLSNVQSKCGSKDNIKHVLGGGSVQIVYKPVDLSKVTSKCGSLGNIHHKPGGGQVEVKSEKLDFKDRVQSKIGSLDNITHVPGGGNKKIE
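Using a mix of unlabeled (15 uM) and Alexa 594-labeled (0.24 uM) tau K18 P301L, heparin-triggered fibrillization over 6 hr at 37 C was scored by ThT fluorescence.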
Tau FP inhib – inhibitors of human tau fibril formation; P10636; K18 P301L tau heparin fibrillization, Alexa594 FP, 6 h; Potency, µM (highest dose often 57.7 µM), for the others: top-dose activity, negative = inhibition, usual class: inhibitors; actives 0.39% (n = 280,000); AID 1468; note: % is set by controls: 0 for no effect and ±100 for the full control effect; nearly all actives have a fitted effect of over 55% in size
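Compound effects on tau fibrillization are measured by Alexa 594 fluorescence polarization (ex 555, em 632 nm). K18 P301L tau is used at 15 uM with 0.24 uM labeled tracer, and 20 uM heparin induces aggregation over 6 hr at 37 C.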
An asterisk follows results filed as active; ? = inconclusive; . = no result shown; [ ] = remark or other dose. Calls come from the whole dose curve; as a rule, active = well fitted curve in the direction sought with a large enough effect; inconclusive = small, poorly fitted or top-dose-only effect, or another doubt; inactive = no such curve, though single readings can be large; an effect the other way counts as inactive or inconclusive. Potency is the fitted concentration of half-maximal effect.

SMILES	HttQ103 aggreg	HTT ATP protect	Tau fluor cs	Tau fibril ThT	Tau FP inhib
CC(C)c1cccc(C(C)C)c1NS(=O)(=O)c1cccs1	.	.	-13%	-7%	-3%
N#C/C(C(=O)c1ccccc1)=C1/SC=C(N)N1c1ccccc1	-1%	-25%	-29%	28µM*	?
O=C(N/N=C/c1ccc(-c2cccc([N+](=O)[O-])c2)o1)c1ccc([N+](=O)[O-])cc1	-25%	-44%	?	5.6µM*	10%
Cc1ccc(S(=O)(=O)c2nnn3c2nc(N2CCN(c4ccc(F)cc4)CC2)c2cc(Cl)ccc23)cc1C	.	.	-4%	-1%	-1%
COc1ccc(NC(=O)c2c(C)oc3ccc(O)c(CN4CCN(Cc5ccccc5)CC4)c23)cc1Cl	.	.	?	-9%	-10%
CN1CCN(c2nc3c(c(=O)n(C)c(=O)n3C)n2C)CC1	.	-2%[10 µM]	.	.	.
CCCCNC(=S)Nc1cccc2cnccc12	?	20%[10 µM]	-7%	-9%	3%
CCOC(=O)c1cnc2c(N=Nc3cccc(Cl)c3)c(N)nn2c1N	2%	-80%	-13%	2.5µM*	-3%
CCc1cccc(NC(=O)CN(c2ccc(C)cc2)S(=O)(=O)c2cccs2)c1	.	.	?	-4%	?
COc1ccccc1NC(=S)N(Cc1ccc(C)cc1)Cc1cccnc1	11%	-4%	-2%	2%	2%
Cc1ccc(-c2onc3ccc(C=O)cc23)cc1	-4%[9.22 µM]	-11%	?	25µM*	?
CC1(CC(=O)O)O[C@H]2CCCCC[C@H]2O1 (stereo not given in full) (tested in a mixture with another compound)	.	1%[10 µM]	.	.	.
COC(=O)CN1C(=O)C2(C(C#N)=C(N)Oc3n[nH]c(-c4cccs4)c32)c2ccccc21 (stereo not given)	8%	1%	-6%	-8%	-9%
O=c1[nH]c2cc3ccccc3cc2nc1C(F)(F)F	-10%	-33%	-19%	?	-12%
CN(Cc1ccccc1)C(=O)c1c[nH]c2ccc(S(=O)(=O)Nc3ccccc3F)cc2c1=O	.	.	-8%	-1%	-8%
Cc1ccc(CNC(=O)c2ccc(N3CCCC3)c(NC(=O)Nc3ccc(F)c(Cl)c3)c2)cc1	.	.	?	1%	?
C=CCOc1ccccc1/C=N/NC(=O)c1ccc(Cl)cc1Cl	6%	17%[10 µM]	-13%	-13%	-2%
COc1ccc(Nc2cc(C(=O)NC3CCCC3)c3ccccc3n2)c(OC)c1	.	.	-27%	-8%	14%
Cc1ccccc1N1CC(c2nc3ccccc3n2Cc2ccc(Br)cc2)CC1=O (stereo not given)	.	.	-7%	-8%	0%
Nc1ncnc(N2CCOCC2)c1N	-16%	.	1%	-5%	-5%
Cc1ccc(Nc2nc(C3CC3)cs2)cc1	17%	6%[10 µM]	?	?	6%
COc1ccc2c(c1)[C@]1(C)CCC[C@](C)(CO)[C@@H]1CC2	.	10%	.	.	.
Cn1c(SCC(=O)Nc2nccs2)nnc1-c1ccncc1	-13%	10%	-9%	-6%	-1%
Nc1nc(C2CC2)c(Sc2sc(N)nc2C2CC2)s1	2%	-40%	?	18µM*	-8%
N#CC1=C(N)C(C#N)(C#N)[C@H](c2cccnc2)[C@H]2CN(C(=O)OCc3ccccc3)CC=C12	?	.	-16%	16µM*	?
SMILES	HttQ103 aggreg	HTT ATP protect	Tau fluor cs	Tau fibril ThT	Tau FP inhib
O=C(Nc1ccccc1)Nc1cc(Cl)cc(Cl)c1	-8%[9.22 µM]	-61%	?	?	11µM*
COc1ccc(CNC(=O)CN(C)S(=O)(=O)c2ccc3[nH]c4c(c3c2)CCCC4)cc1	.	.	?	-8%	?
Cc1ccccc1Oc1cc(NC(=O)Cn2cnc([N+](=O)[O-])c2)cc([N+](=O)[O-])c1	?	.	13µM*[quencher]	?	?
C=CCOC(=O)C1=C(C)NC(=O)NC1/C=C/c1ccccc1 (stereo not given)	-5%	6%	-5%	0%	-11%
CN1CCc2nc(SCC(=O)Nc3ccc(F)cc3)c(C#N)cc2C1	8%	18%[1.9 µM]	?	14µM*	-2%
C=CCOC(=O)C1=C(C)NC2(O)c3ccccc3C(=O)C12O (stereo not given)	-4%	-5%	-14%	13µM*	?
Nc1ncnc2c1ncn2[C@@H]1O[C@@H](CO)[C@H](O)[C@@H]1O	.	0%[1.9 µM]	.	.	.
O=C(Nc1ccccc1)c1nnsc1S(=O)c1ccc(Cl)cc1 (stereo not given)	?	-102%	3%	-12%	-9%
O=C(Nc1ccc(OC(F)F)c(Cl)c1)C(c1ccccc1)c1ccccc1	?	-12%[10 µM]	?	6%	28µM*
COc1cc(-c2noc(-c3ccc(NCC4CCCO4)c([N+](=O)[O-])c3)n2)cc(OC)c1OC (stereo not given)	.	.	?	-3%	-1%
Cc1cccc(C(=O)Oc2csc(=S)n2C(=O)c2cccc(C)c2)c1	-9%	2%[1.9 µM]	-24%	13µM*	-15%
COc1ccccc1Nc1nc(-c2ccccc2)nc2ccccc12	4%	-28%	?	-2%	?
Oc1cccc(-c2nc(-c3cccs3)c(-c3cccs3)[nH]2)c1	.	.	13µM*[quencher]	16µM*	?
COc1cc(/C=N/Nc2nc3ccccc3[nH]2)cc(OC)c1O	?	-8%[10 µM]	16µM*[quencher]	11µM*	?
O=[N+]([O-])c1cccc(-c2csc(N/N=C/c3cccc(O)c3)n2)c1	?	-58%	7.9µM*[quencher]	6.3µM*	-5%
COC(=O)c1ccc(OCC2c3cc(OC)c(OC)cc3CCN2C(=O)Cc2ccc(OC)cc2)cc1 (stereo not given)	.	.	-7%	-7%	8%
O=C(CSc1ncc(-c2ccccc2)[nH]1)Nc1ccc(Cl)cc1	.	.	14µM*[quencher]	-9%	-12%
O=C(Nc1cccc(F)c1)c1cc(S(=O)(=O)N2CCOCC2)cs1	-2%[9.22 µM]	19%[10 µM]	-18%	-6%	-6%
CCOC(=O)c1ccc(Nc2nc3ccccc3nc2NS(=O)(=O)c2ccc(Cl)cc2)cc1	.	.	-22%	-14%	11%
COCCn1c(N2CCN(c3ccccc3)CC2)nc2c1c(=O)n(C)c(=O)n2C	19%[9.22 µM]	2µM*	-4%	-4%	0%
CC(C)[N+]1(C)[C@@H]2CC[C@H]1CC(OC(=O)[C@@H](CO)c1ccccc1)C2 (stereo not given in full)	.	?	-6%	-8%	1%
S=C(Nc1ccc(N2CCOCC2)cc1)Nc1ccc2nc(-c3ccco3)c(-c3ccco3)nc2c1	-19%	-22%	7.9µM*[quencher]	2.2µM*	?
CC(C)c1[nH]nc2c1C(c1cccc(OC(=O)N3CCOCC3)c1)C(C#N)=C(N)O2 (stereo not given)	3.2µM*	-19%	-5%	-14%	-3%
O=c1c2c(nc3c(-c4ccc(Cl)cc4)c[nH]n13)CCCC2	7.1µM*	-58%	-23%	?	3%
Cc1ccc(C#N)cc1	.	-7%	.	.	.
